Screen size: about 39,000 compounds; about 3,300 (8.5%) were called active. Only a selection was taken, and actives are over-represented in it overall.
Tested on: HepG2
Assay: cytotoxicity call (relative viability < 0.9)
Conditions: 10 µM

Structure (SMILES) | cytotoxicity call
CC(C)N1C(=O)C[C@@](C(=O)NCCN2CCOCC2)(c2ccc([N+](=O)[O-])cc2)[C@H]1c1ccc(CO)cc1 | inactive
C[C@H]1CN([C@@H](C)CO)C(=O)c2c(c3ccccc3n2C)-c2ccccc2CO[C@@H]1CN(C)Cc1ccc(C(F)(F)F)cc1 | inactive
C[C@@H]1CCCCO[C@H](CN(C)S(=O)(=O)c2ccc(Cl)cc2)[C@@H](C)CN([C@@H](C)CO)C(=O)c2cc(NC(=O)NC3CCCCC3)ccc2O1 | inactive
C[C@H]1CN([C@@H](C)CO)C(=O)c2cccc(NC(=O)Nc3cccc4ccccc34)c2O[C@@H]1CN(C)C(=O)Nc1ccc(C(F)(F)F)cc1 | active
Cc1ccc(S(=O)(=O)N[C@H](C(=O)NCCn2cc(-c3cccc(/C=C/C(=O)NO)c3)nn2)C(C)C)cc1 | inactive
COC[C@@H](O)CNc1ncnc2c1CCNCC2 | inactive
C[C@@H]1CCCCO[C@H](CN(C)S(=O)(=O)c2ccc(F)cc2)[C@@H](C)CN([C@H](C)CO)C(=O)c2cc(NC(=O)Nc3ccc(F)cc3)ccc2O1 | inactive
C[C@@H]1CN([C@@H](C)CO)C(=O)c2cc(NC(=O)C3CCCCC3)ccc2O[C@@H](C)CCCCO[C@@H]1CN(C)CC1CCCCC1 | inactive
C[C@H]1CN([C@@H](C)CO)C(=O)c2cc(C#Cc3ccccc3F)cnc2O[C@H]1CN(C)S(=O)(=O)c1ccccc1F | inactive
Clc1nccc2ccccc12 | inactive
C[C@@H]1CCCCO[C@@H](CN(C)C(=O)CCC(F)(F)F)[C@@H](C)CN([C@H](C)CO)C(=O)c2cc(NS(=O)(=O)c3cccs3)ccc2O1 | inactive
COc1ccc([C@@H](N)c2ccccc2)cc1 | inactive
C[C@H](CO)N1C[C@H](C)[C@H](CN(C)Cc2ccc3c(c2)OCO3)Oc2ccc(NS(C)(=O)=O)cc2C1=O | inactive
CS(=O)(=O)O.CSc1ccc2c(c1)C(N1CCN(C)CC1)Cc1ccccc1S2 (stereo not drawn) | active
CCC(=O)N1CCC(C(=O)O)CC1 | inactive
C[C@H]1CN([C@@H](C)CO)C(=O)c2cc(C#Cc3ccccc3F)cnc2O[C@@H]1CN(C)C(=O)Cc1cccnc1 | inactive
CN1C(=O)c2cc(NC(=O)C3CCOCC3)ccc2OC[C@H]2O[C@H](CC(=O)NCCc3ccncc3)CC[C@H]21 | inactive
C[C@@H]1CN([C@@H](C)CO)C(=O)c2cc(NC(=O)Nc3ccc(C(F)(F)F)cc3)ccc2O[C@@H]1CN(C)S(=O)(=O)c1ccc(Cl)cc1 | active
COc1ccc(NC(=O)N(C)C[C@@H]2OCCCC[C@@H](C)Oc3ccc(NC(=O)C4CCCCC4)cc3C(=O)N([C@@H](C)CO)C[C@H]2C)cc1 | inactive

Structure (SMILES) | cytotoxicity call
CN1C2CCC1CC(OC(=O)c1c[nH]c3ccccc13)C2.Cl (stereo not drawn) | inactive
C[C@@H]1CN([C@H](C)CO)C(=O)c2cccc(NC(=O)Nc3cccc4ccccc34)c2O[C@@H]1CN(C)S(=O)(=O)c1ccc(Cl)cc1 | inactive
CC(C)(C)NC[C@@]1(CO)SC(N)=NC1=O | inactive
C[C@@H]1CCCCO[C@H](CN(C)Cc2ccccc2)[C@H](C)CN([C@@H](C)CO)C(=O)c2cc(NC(=O)Nc3ccc(C(F)(F)F)cc3)ccc2O1 | active
CC(C)NC(=O)N(C)C[C@H]1OCc2cn(nn2)CCCC(=O)N([C@H](C)CO)C[C@@H]1C | inactive
O=C(c1ccncc1)N1C[C@H]2[C@@H](c3ccccc31)[C@H](CO)N2C(=O)CN1CCOCC1 | inactive
N=C(N)SC=CC(=O)O | inactive
C[C@H]1CN([C@@H](C)CO)C(=O)Cc2cc(NC(=O)Nc3ccc(C(F)(F)F)cc3)ccc2O[C@H]1CN(C)C(=O)Nc1ccc2c(c1)OCO2 | inactive
C[C@@H]1CN([C@@H](C)CO)C(=O)c2cc(NS(=O)(=O)c3ccccc3)ccc2O[C@@H]1CN(C)C(=O)Nc1cccc2ccccc12 | inactive
COc1ccc(NC(=O)N(C)C[C@@H]2Oc3c(NC(=O)c4cc(C)nn4C)cccc3C(=O)N([C@@H](C)CO)C[C@@H]2C)cc1 | inactive
COc1cccc([C@@H](N)c2ccccc2)c1 | inactive
Cc1ccc(S(=O)(=O)N(C)C[C@H]2OCCCC[C@H](C)Oc3ccc(NC(=O)NC4CCCCC4)cc3C(=O)N([C@@H](C)CO)C[C@@H]2C)cc1 | inactive
COc1ccc(S(=O)(=O)N(C)C[C@@H]2Oc3ccc(NS(=O)(=O)c4c(C)noc4C)cc3CC(=O)N([C@@H](C)CO)C[C@H]2C)cc1 | inactive
C[C@H]1COC(=O)[C@@H](Cc2ccc(F)cc2)CC=CC[C@@H](CC(=O)N[C@H](CO)Cc2ccccc2)C(=O)N1 | inactive
C=CC1=C(C(=O)O)N2C(=O)[C@@H](NC(=O)/C(=N\OCC(=O)O)c3csc(N)n3)[C@H]2SC1 | inactive
Cc1ccc(S(=O)(=O)Nc2ccc3c(c2)C(=O)N([C@H](C)CO)C[C@H](C)[C@H](CN(C)Cc2ccc(Cl)c(Cl)c2)O3)cc1 | active
C[C@H]1CN([C@@H](C)CO)C(=O)c2cc(C#Cc3ccccc3F)cnc2O[C@H]1CN(C)C(=O)C1CCOCC1 | inactive
COc1cccc(C#Cc2ccc3c(c2)O[C@H](CN(C)C(=O)c2ccccn2)[C@H](C)CN([C@@H](C)CO)S3(=O)=O)c1 | inactive
O=C(NCc1nc2ccccc2[nH]1)C1=C[C@@H](c2ccc(Br)cc2)C[C@@H](OCc2ccc(CO)cc2)O1 | active

— the antibiotic and cytotoxicity screens of Wong et al. (2023)
